Experimental data as given in PubChem BioAssay AID2283176 (EPA ToxCast).
Records with an inconclusive call do not appear. Calls of active or inactive are those of the source. Rule for the calls: active = hit-call score of the fitted dose curve at least 0.9, where 1 is the maximum; inconclusive = response in the unintended direction; inactive = score below 0.9.

What follows are compounds tested against human MAP Kinase-Activated Protein Kinase 5 (MAPKAPK5), MAPKAPK5 (gene 8550) (UniProt Q8IW41) (assay: NVS_ENZ_hMAPKAPK5: NovaScreen (NVS) Enzymatic Assay for human MAP Kinase-Activated Protein Kinase 5 (MAPKAPK5)).
Protocol: NVS_ENZ_hMAPKAPK5 is a biochemical, single-readout assay that uses extracted gene-proteins in a cell-free assay. Measurements were taken 1 hour after chemical dosing in a 384-well plate.NVS_ENZ_hMAPKAPK5 is one of one assay component(s) measured or calculated from the NVS_ENZ_hMAPKAPK5 assay. It is designed to make measurements of enzyme activity, a form of enzyme reporter, as detected with fluorescence intensity signals by Fluorescence and electrophoretic mobility shift technology.Data from the assay component NVS_ENZ_hMAPKAPK5 was analyzed into 1 assay endpoint. This assay endpoint, NVS_ENZ_hMAPKAPK5, was analyzed in the positive analysis fitting direction relative to DMSO as the negative control and baseline of activity. Using a type of enzyme reporter, loss-of-signal activity can be used to understand changes in the enzymatic activity as they relate to the gene MAPKAPK5. Furthermore, this assay endpoint can be referred to as a primary readout, because this assay […]. To generalize the intended target to other relatable targets, this assay endpoint is annotated to the kinase intended target family, where the subfamily is serine/threonine kinase.
Binding assays used specific radioligands (tritiated, iodinated) with non-radioactive competitive displacement ligands in agonist or antagonist protocols (as indicated) and various reference compounds and inhibitors to titrate specific binding to receptors and transporters. Most enzyme assays (CYPs, kinases, phosphatases, proteases, HDACs) used recombinant protein and specific substrates (fluorescence mostly, some colorimetric and radioactive) and inhibitors, followed by a biochemical separation of substrate and product. All assays for the biochemical HTS were initially run in duplicate at a single concentration (10 uM for CYP450 assays and 25 uM for all others). Assay-chemical combinations meeting a pre-defined threshold (e.g., 30% inhibition and other criteria defined below) were then run in singleton concentration-response format with maximum concentration of 20 uM for CYPs and 50 uM for all others. Each assay was run with positive and negative controls, and concurrent controls on every plate. The follow-up (secondary) screen tested active chemical-pairs in concentration series, as well as a few additional assays not tested in the primary screen, some selected negative inactives, and several cases re-run in the concentration series for confirmatory purposes.

Sequence of human MAP Kinase-Activated Protein Kinase 5 (MAPKAPK5), MAPKAPK5 (gene 8550) (Q8IW41 whole entry, looked up): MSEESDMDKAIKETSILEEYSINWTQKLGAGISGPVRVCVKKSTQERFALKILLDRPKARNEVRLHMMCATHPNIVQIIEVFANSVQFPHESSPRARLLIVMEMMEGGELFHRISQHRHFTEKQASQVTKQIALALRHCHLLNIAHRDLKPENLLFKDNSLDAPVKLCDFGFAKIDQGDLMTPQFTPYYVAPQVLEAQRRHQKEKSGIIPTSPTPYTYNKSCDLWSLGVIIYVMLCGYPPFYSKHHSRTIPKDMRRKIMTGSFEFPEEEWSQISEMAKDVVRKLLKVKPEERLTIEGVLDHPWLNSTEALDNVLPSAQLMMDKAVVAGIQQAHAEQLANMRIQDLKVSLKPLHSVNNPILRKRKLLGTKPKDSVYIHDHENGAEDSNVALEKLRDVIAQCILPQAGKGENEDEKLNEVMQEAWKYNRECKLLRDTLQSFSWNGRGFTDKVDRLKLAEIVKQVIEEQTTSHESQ

How did the AC50 turn out when `N#CSCSc1nc2ccccc2s1` was run?
Its AC50 is 14.7 µM (active).

For `S=C(S)NCCNC(=S)S.[Mn+2].[S-]C([S-])=NCCN=C([S-])[S-].[Zn+2]`, which AC50 is on record?
Its AC50 is 2.41 µM (active).

How did the outcome turn out when `CCN(CC)C(=O)c1cccc(C)c1` was run?
Its outcome is “inactive”.

With `S=C([S-])NCCNC(=S)[S-].[Mn+2]` as the compound, how does the AC50 read?
The AC50 was 0.789 µM (active).

For `O=C(O)C1(C(=O)Nc2ccc(Cl)cc2Cl)CC1`, which AC50 is on record?
Its AC50 is 19.1 µM (active).

`O=C(Nc1ccc([N+](=O)[O-])cc1Cl)c1cc(Cl)ccc1O` was tested. Which outcome did it give?
Its outcome is “inactive”.

How did the outcome turn out when `CCOC(=O)[C@H](C)Oc1ccc(Oc2nc3ccc(Cl)cc3o2)cc1` was run?
The outcome was “inactive”.
